According to ChEMBL document CHEMBL1157539, “Thousands of chemical starting points for antimalarial lead identification” (Nature, 2010):

Assays:
Assay type in all cases: functional
Plasmodium falciparum [1] = assay: GSK_TCMDC: Inhibition of Plasmodium falciparum 3D7 in whole red blood cells, using parasite LDH activity as an index of growth. Test compounds present at 2uM
Plasmodium falciparum [2] = assay: GSK_TCMDC: Inhibition of Plasmodium falciparum Dd2 in whole red blood cells, using parasite LDH activity as an index of growth. Test compounds present at 2uM
HepG2 = assay: GSK_TCMDC: Percent inhibition of human HepG2 cell line. Test compounds present at 10uM.

Structure (SMILES) | Inhibition (Plasmodium falciparum [1]) [%] | Inhibition (Plasmodium falciparum [2]) [%] | Inhibition (HepG2) [%]
Cc1cccc2nc(-c3cccc(-c4ccc(C(=O)NCCc5ccc(O)c(=O)[nH]5)cc4)c3)[nH]c12 | 85 | 30 | 20
Cc1nn(-c2ccccc2)nc1C(=O)NC1CCN(CCNC(=O)c2ccc(Cl)c(Cl)c2)CC1.O=C(O)C(F)(F)F | 89 | 5 | 15
O=S(=O)(Nc1ccc(CCN2CCC(N3CCCCC3)CC2)cc1)c1cccc(C(F)(F)F)c1 | 100 | 15 | 20
Cc1ccc(NC(=O)c2ccc(CN3CCCN(CC4CCCCC4)CC3)cc2)cc1.O=C(O)C(F)(F)F | 93 | 42 | 41
Cc1ccc(Oc2ccccc2NC(=O)CCc2nc3ccccc3c(=O)[nH]2)cc1 | 100 | 99 | 3
Cc1ccc(NC(=O)c2ccc3ncccc3c2)cc1OC1CCN(Cc2ccc(F)cc2)C1.O=C(O)C(F)(F)F (stereo unspecified) | 83 | 28 | 11
c1cncc(Oc2ccc(Nc3ccnc4cc(-c5cccc(CNCCN6CCOCC6)c5)ccc34)cc2)c1 | 100 | 99 | 14
CN(C)CCNCc1nc(-c2ccc3c(Nc4ccc(Oc5ccccc5)cc4)ccnc3c2)cs1 | 100 | 100 | 8
O=C(Nc1cccc(-c2cccc(CN3CCCC3)c2)c1)c1ccc(Cl)cc1.O=C(O)C(F)(F)F | 93 | 32 | 50
CCOC(=O)C1=C(C)NC(C)=C(C(=O)OCC)C1(C(=O)OCc1ccccc1)c1cccc(C(F)(F)F)c1 | 88 | 60 | 0
O=C(O)C(F)(F)F.c1ccc(CNCc2cccc(-c3cccc(-c4nc5ccccc5[nH]4)c3)c2)cc1 | 100 | 38 | 12
Cc1cccc2nc(-c3ccc(-c4ccc(CN5CCN(c6ccc(C#N)cn6)CC5)cc4)s3)[nH]c12.O=C(O)C(F)(F)F | 98 | 44 | 10
COc1ccc2c(NN=Cc3ccccc3F)ccnc2c1 | 98 | 99 | 15
Cc1ccc(-c2cnc(N)c3cc(-c4ccnc(N)n4)ccc23)cc1 | 99 | 94 | 41
CC(C)c1ccc(NC(=O)N2CCc3ccc(OCCN(C(C)C)C(C)C)cc32)c(Br)c1.O=C(O)C(F)(F)F | 86 | 5 | 6
CC(CNCc1cn(Cc2cc(Br)cc(Br)c2)c2ccccc12)CNc1cc(=O)c2ccccc2[nH]1 (stereo unspecified) | 100 | 50 | 10
O=C(Nc1ccc(-c2ccc(-c3nc4ccccc4[nH]3)cc2)cc1)Nc1ccc(Cl)c(Cl)c1 | 100 | 100 | 68
